Unmarked numbers belong to inactive results.
Tested on: Plasmodium falciparum NF54/iGP1_RE9H ulg8 stage V gametocytes
Test: gametocyte viability (luciferase signal relative to DMSO control) (% of DMSO control); higher = less gametocytocidal activity, active = 50 or less
Conditions: concentration: 10 µM; exposure time: 72 h
How it was run: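 Viability was calculated relative to the mean of DMSO vehicle wells on each plate. Day-12 stage V gametocytes of line NF54/iGP1_RE9Hulg8 (~2.5% gametocytemia, 3% hematocrit, 0.5% Albumax II medium) were exposed in 96-well plates to compounds at final 10 µM or 1 µM, one well each, for 72 h at 37 °C. Luminescence was then read on an IVIS Lumina II after D-luciferin addition.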

Row | Compound | gametocyte viability
1 | CC1CNCCN1S(=O)(=O)c1cccc2cnccc12 (stereo not drawn) | 97.9
2 | Cc1cc(Nc2cc(N3CCN(C)CC3)nc(/C=C/c3ccccc3)n2)n[nH]1 | 71.4
3 | CO[C@@H](C(=O)N1Cc2[nH]nc(NC(=O)c3ccc(N4CCN(C)CC4)cc3)c2C1)c1ccccc1 | 71.6
4 | NC(=O)c1ccc(-c2nc(-c3ccccn3)c(-c3ccc4c(c3)OCO4)[nH]2)cc1 | 125
5 | Cc1nc(N)sc1-c1ccnc(Nc2ccc(N3CCOCC3)cc2)n1 | 108
6 | O=Nc1c(-c2c(O)[nH]c3ccccc23)[nH]c2ccccc12 [Indirubin-3'-monooxime] | 86.8
7 | COc1cc2nccc(Oc3ccc(NC(=O)Nc4cc(C)on4)c(Cl)c3)c2cc1OC [Tivozanib (AV-951)] | 99.8
8 | C#Cc1cccc(Nc2ncnc3cc(OCCOC)c(OCCO)cc23)c1 [OSI-420 (Desmethyl Erlotinib)] | 97
